# MARV entry inh = qHTS for inhibitors of binding or entry into cells for Marburg Virus | Marburg virus pseudotyped entry inhibition, cell reporter | Potency, µM (series often up to 37.8 µM), inactives show at the top dose activity change, negative = inhibition, actives largely listed as inhibitors | 300,000 tested, 1.8% active; calls by dose curve; tested in HEK293 cells; note: potency is the fitted concentration of half-maximal effect
# VACV mCherry inh = qHTS for Stage-Specific Inhibitors of Vaccinia Orthopoxvirus: mCherry Reporter Primary qHTS; Vaccinia virus mCherry reporter infection, fluorescence; Potency, µM (highest dose often 36.5 µM), inactives show at the top dose activity change, negative = inhibition, hits mostly inhibitors; 310,000 tested, 0.63% active; calls by dose curve; tested in A549 cells; note: potency is the fitted concentration of half-maximal effect; nearly all actives have a fitted effect of over 35% in size
# Vaccinia Venus = qHTS for Stage-Specific Inhibitors of Vaccinia Orthopoxvirus: Venus Reporter Primary qHTS; Vaccinia virus Venus reporter expression, fluorescence; Potency, µM (highest dose often 36.5 µM), for inactives: top-dose activity change, negative = inhibition, hits mostly inhibitors; 330,000 tested, 0.46% active; AID 720580, 2013; calls by dose curve; tested in A549 cells; note: potency is the fitted concentration of half-maximal effect; nearly all actives have a fitted effect of over 30% in size
# FMDV antiviral = High Throughput Screening for Foot and Mouth Disease Virus Antivirals; FMDV antiviral cell-based qHTS; Potency, µM (titrated, usually from 57.9 µM), inactives show at the top dose activity change, negative = inhibition, most hits filed as inhibitors; 410,000 tested, 1.2% active; calls by dose curve; tested in HEK293T cells; note: read-out not given here; potency is the fitted concentration of half-maximal effect; nearly all actives have a fitted effect of over 45% in size
# LASV entry inh = qHTS for Inhibitors of binding or entry into cells for Lassa Virus. 300,000 tested, 1.2% active. Lassa virus pseudotype entry inhibition, cell reporter. Potency, µM (top dose mostly 37.9 µM), for inactives: at the highest dose activity change, negative = inhibition, hits mostly inhibitors; calls by dose curve; tested in HEK293 cells; note: potency is the fitted concentration of half-maximal effect; nearly all actives have a fitted effect of over 50% in size
# HCMV antiviral = qHTS Assay for inhibitors of the human cytomegalovirus (HCMV). HFF cells, HCMV-luciferase reporter, 72 h; stronger effect = lower value. activity change, negative = inhibition, % at 57.5 µM. 410,000 tested, 4.5% active; in the data active = activity change below about -60%; inconclusive = no clear call, values can overlap the other calls; inactive = above about -39%
#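 Cell-based, HFFs, 1000 cells/well, 16 h 37C; cpds in DMSO + HCMV-luc, MOI 1 PFU/cell; 72 h 37C; OneGlo luminescence after 5 min RT; norm. to buffer vs Salinomycin 10uM.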
# * marks the source's active call; other numbers are inactive results; i = inactive; ? = inconclusive; · = not tested or not shown; [ ] = dose if it differs, or a comment. Only some compounds are listed: those with a hit (about 6.5% of all), similar ones and a draw of the others. % is set by controls: 0 for no effect and ±100 for the full control effect.
SMILES,MARV entry inh,VACV mCherry inh,Vaccinia Venus,FMDV antiviral,LASV entry inh,HCMV antiviral
Cc1nc(N)nc(N)c1-c1ccc(Cl)c(Cl)c1,?,1µM*,1µM*,-23%,1µM*,-98*
COc1ccc(-c2nsc(NC(=O)C(C)Oc3ccc(Cl)c(C)c3)n2)cc1 (centres undefined),1%[46.1 µM],-6%,-11%,?,7%[46.1 µM],-65*
Cc1ccc(-c2cnc(C3CC3)o2)cc1S(=O)(=O)Nc1cccc(C#N)c1,·,-27%,-26%,20%,-12%[46.1 µM],-84*
O=C(NCc1ccc(F)cc1F)Nc1cnccc1C(F)(F)F,·,·,·,-12%,·,-68*
N#Cc1ccc(CN2CCN(C(=O)c3ccc(S(=O)(=O)N4CCCCCC4)cc3)CC2)cc1,·,·,·,14µM*,·,-78*
CCc1ccc(/C=C/c2c[nH]c3ccccc23)[n+](CC)c1,?,-22%,-16%,?,13µM*,-97*
CCCNC(=O)c1ccc2c(=O)c(O)c(-c3ccc(C)cc3)[nH]c2c1,·,13µM*,?,-23%,·,-30
O=C(O)c1cccc2c(/C=N/Nc3ccccn3)c[nH]c12,·,·,·,-3%,·,·
Cc1ccccc1Cn1c(=O)n(-c2ccc(Cl)cc2)c(=O)c2c3c(sc21)CCCC3,4%[46.1 µM],-1%,1%,-12%,1%[46.1 µM],-7
COCc1cc(C)nc2sc(C(=O)Nc3ccc(OC(F)(F)F)cc3)c(N)c12,?,-2%,-10%,-6%,?,-6
O=C(CCCSc1ccccc1)Nc1nc(-c2ccco2)c(-c2ccco2)s1,?,i,-8%,0%,?,25
COc1ccc(S(=O)(=O)N2CCN(C(=O)CCNC(=O)c3ccccc3Cl)CC2)cc1,?,-5%,-22%,-14%,17%,-98*
CCOC(=O)C1CCCN(CCc2ccccc2)C1 (centres undefined),·,·,·,-13%,·,25
CCOC(=O)c1sc2nc[nH]c(=O)c2c1C,-9%,-26%,-17%,18%,17%,-13
Cc1cc(C)cc(C(=O)Nc2cccc(NC(=O)c3ccco3)c2)c1,-19%,i,-15%,-9%,0%,-73*
COc1ccc(-c2cc(=O)oc3c(O)c(O)ccc23)cc1,?,11µM*,?,0%,-4%,78
O=C(c1ccc2c(c1)OCO2)C1CCCN(Cc2cc(F)ccc2-n2cccn2)C1 (centres undefined),?,10%,6%,1%,-12%,31
CCc1ccc2nc(N3CCC(C(=O)NCCC(C)C)CC3)sc2c1,?,-20%,-26%,27%,?,82
O=C(Nc1ccccc1)c1cc(C2COCCN2C(=O)c2cccs2)on1 (centres undefined),·,-9%,-7%,-3%,·,-85*
NC(C(=O)O)c1cc(O)cc(O)c1 (centres undefined),·,i,-10%,5%,·,·
Cc1cc(-c2nnc(-c3ccccc3)c(-c3ccccc3)n2)c(C)o1,?,·,·,-13%,-3%,-65*
O=C(Nc1ccc2c(c1)OCCO2)c1coc2ccccc2c1=O,-5%,?,-25%,7.9µM*,-6%,-36
CC(C)(c1ccccc1)c1ccc(OCCCN2CCNCC2)cc1,?,-18%,0%,0%,?,-88*
COc1cc2c(cc1[N+](=O)[O-])-c1ccc([N+](=O)[O-])cc1C2=NO,·,-3%,-19%,-22%,·,-94*
O=C1C=CC(=O)C(C2=C3C(=O)N(CCc4ccccc4)CC(=O)N3CCC2)=C1,-5%,-12%,0%,?,?,-99*
SMILES,MARV entry inh,VACV mCherry inh,Vaccinia Venus,FMDV antiviral,LASV entry inh,HCMV antiviral
CNC[C@@H](C)NC[C@@H](Cc1ccccc1)NCCc1ccccc1,·,-12%,-18%,-11%,·,-27
COc1ccc(C(=O)N2CCc3cc(OC)c(OC)cc3C2c2ccc(OC)c(OC)c2)cc1 (centres undefined),?,-18%,-25%,-10%,5µM*,42
CN(C)C(=O)c1ccc(-c2nc(Nc3ccccc3)c3ccccc3n2)cc1,·,·,·,25%,·,·
CCC(=O)NC(c1ccc(C)cc1)c1cc(Cl)c2cccnc2c1O (centres undefined),·,·,·,-21%,·,·
CCOC(=O)C1CCCN(CC(=O)N2CCCc3c2c(=O)oc2ccc(OCc4ccccc4)cc32)C1 (centres undefined),0%[46.1 µM],-12%,10%,-19%,15%[46.1 µM],34
CC(=O)/C(=C/c1ccccc1)C(=O)Nc1ccccc1C,·,?,?,14µM*,·,-96*
COc1cc2c(=O)[nH]c3cc([N+](=O)[O-])ccc3c2cc1[N+](=O)[O-],·,?,-17%,-13%,·,-94*
CCC1CCCCN1Cc1nc2c(c(=O)n(C)c(=O)n2C)n1Cc1c(F)cccc1Cl (centres undefined),·,6%,-10%,·,·,·
O=C(NCCc1ccccc1)c1ccc(S(=O)(=O)N2CCCCC2)cc1,·,-8%,-13%,6%,·,45
COCCNC(=O)C(c1cccs1)N(C(=O)Cn1nnc2ccccc21)c1ccccc1 (centres undefined),20%,-26%,-17%,14%,6%,34
Nc1nc(Cl)cc(-c2ccccc2)n1,?,16%,11%,-3%,-3%,27
O=C(Cn1ncc(Cl)c(Cl)c1=O)c1ccc2c(c1)OCCO2,?,?,-26%,?,13µM*,-81*
COc1cc2[nH]c(=S)nc(NC3CCCCCC3)c2cc1OC,?,i,0%,?,6%,-74*
Cc1ccc2c(C)c(C(=O)Nc3nnc(C)s3)oc2c1,8%,-6%,2%,30%,-9%,-99*
COc1ccc(C(=O)NNC(=O)CSc2nc(C(C)C)nc3ccccc23)cc1,?,-12%,-15%,-14%,-12%[46.1 µM],-65*
COc1ccc(O)c(/C=N/NC(=O)c2ccc(N3CCCC3=O)cc2)c1,?,2.8µM*,?,-19%,?,?
COc1cc(=O)n2c(c1C(=O)N(C)Cc1nonc1C)CCN(C(=O)c1ccc(C)c(C)c1)CC2,·,-9%,2%,22%,·,·
COc1ccccc1NC(=S)N(Cc1ccccc1)Cc1cccs1,1.4µM*,-11%,-4%,17%,-2%,-20
Cc1cc(CNC(=O)c2cccc([N+](=O)[O-])c2C)c2ccccc2n1,?,-8%,-19%,14µM*,?,-73*
COC(=O)COc1ccc(C2Nc3c(Cl)ccc(C(=O)O)c3C3C=CCC32)cc1 (centres undefined),8%[46.1 µM],2%,7%,8%,-4%,-75*
Cc1cccc(-n2ncc(C(=O)Nc3ccc4c(c3)OCO4)c2C2CCN(C(=O)OC(C)(C)C)CC2)c1,·,-15%,-4%,20%,1%[46.1 µM],?
C=C(C)COc1ccc(-c2nc(N)ncc2-c2ccc(OC)c(OC)c2)c(O)c1,13µM*,-11%,-27%,-22%,-2%[46.1 µM],118

# Screening data from PubChem.
